Results as given in PubChem BioAssay (NCI).
The panel holds about 79,000 compounds, 15% with a hit somewhere; the sample as a whole holds those more often. The source made the active and inactive calls. No stated cut-off is given here; in the data, active means growth inhibition above about 70%; inactive means the rest.

Legend:
[1] = NCI Yeast Anticancer Drug Screen. Data for the rad52 strain (AID 147);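 further: 0% = growth of vehicle-treated control cultures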; conditions: S. cerevisiae rad52 mutant growth inhibition, active compounds read high
Method in brief: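 Here a repair-compromised yeast strain receives each compound; its growth is then quantified and normalised to vehicle-only controls.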

[2] = NCI Yeast Anticancer Drug Screen. Data for the rad50EPP+ strain (AID 151);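 further: 0% = growth of vehicle-treated control cultures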; conditions: S. cerevisiae rad50 mutant strain, active compounds read high
Method in brief: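 Read-out is yeast growth inhibition relative to vehicle; cells used were the rad50EPP+ strain.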

[3] = NCI Yeast Anticancer Drug Screen. Data for the mgt1 strain (AID 153); conditions: S. cerevisiae mgt1 mutant growth inhibition, active compounds read high
Method in brief: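 Measured: inhibition of mgt1 yeast growth by compound, normalized to vehicle-treated cultures.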

[4] = NCI Yeast Anticancer Drug Screen. Data for the rad50 strain (AID 155);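 further: 0% = growth of vehicle-only cultures of the same strain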; conditions: S. cerevisiae rad50 strain growth inhibition, active compounds read high
Method in brief: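 Cells are treated with compound, grown, and their growth is then scored against vehicle-only cultures of the same repair-deficient yeast strain.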

[5] = NCI Yeast Anticancer Drug Screen. Data for the mec2-1 strain (AID 157); conditions: S. cerevisiae mec2-1 strain, active compounds read high
Method in brief: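 Using mec2-1 yeast: add compound, measure growth, express inhibition versus vehicle-treated cultures.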

[6] = NCI Yeast Anticancer Drug Screen. Data for the rad14 strain (AID 159);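 further: 0% = growth of vehicle-treated control cultures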; conditions: S. cerevisiae rad14 strain growth inhibition, active compounds read high
Method in brief: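 Readout: yeast growth inhibition, referenced to vehicle-only cultures. Strain bears a defined alteration in DNA damage repair.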

[7] = NCI Yeast Anticancer Drug Screen. Data for the sgs1 mgt1 strain (AID 161);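 further: 0% = growth of cultures given vehicle only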; conditions: S. cerevisiae sgs1 mgt1 strain, active compounds read high
Method in brief: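 Compounds are added to genetically altered yeast, and growth is compared with cultures given vehicle alone to give percent inhibition.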

[8] = NCI Yeast Anticancer Drug Screen. Data for the CLN2oe strain (AID 163);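 further: 0% = growth of vehicle-only control cultures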; conditions: S. cerevisiae CLN2oe strain, active compounds read high
Method in brief: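 Whole-cell yeast growth assay. A strain engineered for altered cell-cycle control received compound, and inhibition relative to vehicle-treated cultures was recorded.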

[9] = NCI Yeast Anticancer Drug Screen. Data for the cln2 rad14 strain (AID 165);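 further: 0% = growth equal to vehicle treated cultures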; conditions: S. cerevisiae cln2 rad14 strain, active compounds read high
Method in brief: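 Yeast strain cln2 rad14, bearing defects in cell cycle control and DNA repair, serves as the test system; values reflect growth inhibition compared with vehicle.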

[10] = NCI Yeast Anticancer Drug Screen. Data for the bub3 strain (AID 167); conditions: S. cerevisiae bub3 mutant strain, active compounds read high
Method in brief: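 Part of a panel of yeast mutants defective in DNA damage repair or cell cycle regulation. Each strain is grown with compound, and inhibition is calculated relative to solvent-treated cultures.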

[11] = NCI Yeast Anticancer Drug Screen. Data for the wt2 strain (AID 169);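 further: 0% = growth of vehicle-treated yeast cultures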; conditions: S. cerevisiae wt2 strain growth inhibition, active compounds read high
Method in brief: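 Treated yeast vs. vehicle-treated yeast: growth inhibition determined.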

[12] = NCI Yeast Anticancer Drug Screen. Data for the mlh1 strain (AID 171);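 further: 0% = growth of vehicle-treated control cultures of the same strain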; conditions: S. cerevisiae mlh1 strain growth inhibition, active compounds read high
Method in brief: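 A yeast strain with a defined genetic lesion serves as the test organism. Cultures receive compound or vehicle, and growth is measured.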

[13] = NCI Yeast Anticancer Drug Screen. Data for the sgs1 strain (AID 173);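 further: 0% = growth of vehicle-only control cultures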; conditions: S. cerevisiae sgs1 mutant, active compounds read high
Method in brief: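 A genetically defined yeast mutant is incubated with the test compound, and its growth is compared to that of the same strain given vehicle.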

[14] = NCI Yeast Anticancer Drug Screen. Data for the mlh1 rad18 strain (AID 175); conditions: S. cerevisiae mlh1 rad18 strain growth inhibition, active compounds read high
Method in brief: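 Steps: expose repair-defective yeast to compound; measure growth; express inhibition against vehicle-treated controls.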

[15] = NCI Yeast Anticancer Drug Screen. Data for the rad18 strain (AID 177); conditions: S. cerevisiae rad18 mutant growth inhibition, active compounds read high
Method in brief: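 Measured value is growth inhibition of a yeast strain bearing a DNA repair alteration, referenced to vehicle-treated cells.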

[16] = NCI Yeast Anticancer Drug Screen. Data for the wt1 strain (AID 149);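 further: 0% = growth of vehicle-treated wt1 cultures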; conditions: S. cerevisiae wt1 strain (SPY 50644) growth inhibition, active compounds read high
Method in brief: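 The wt1 strain was treated with compounds, and growth was compared with vehicle-treated cultures to give inhibition.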

[17] = at 5.0 µM (retest, dose inferred, filed as 0.5)
[18] = at 50.0 µM (retest, dose inferred, filed as 5.0)

Measured: growth inhibition

O=C1C=C(CN(CCCl)CCCl)C(=O)C=C1CN(CCCl)CCCl
inactive: [1]; at 1.2 µM 0% | [1]; at 3.7 µM 0% | [1]; at 11.0 µM 4% | [1]; at 33.0 µM 14% | [1]; at 100.0 µM 46% | [2]; at 1.2 µM 1% | [2]; at 3.7 µM -2% | [2]; at 11.0 µM 0% | [2]; at 33.0 µM 3% | [2]; at 100.0 µM 13% | [3]; at 1.2 µM -5% | [3]; at 3.7 µM 0% | [3]; at 11.0 µM -1% | [3]; at 33.0 µM -1% | [3]; at 100.0 µM 0% | [4]; at 1.2 µM -1% | [4]; at 3.7 µM -1% | [4]; [17] 1% | [4]; at 11.0 µM 0% | [4]; at 33.0 µM 12% | [4]; [18] 32% | [4]; at 50.0 µM 14.8% | [4]; at 100.0 µM 35% | [5]; at 1.2 µM -5% | [5]; at 3.7 µM -8% | [5]; [17] 0% | [5]; at 11.0 µM -3% | [5]; at 33.0 µM 3% | [5]; [18] 12% | [5]; at 50.0 µM 26.1% | [5]; at 100.0 µM 15% | [6]; at 1.2 µM 1% | [6]; at 3.7 µM 4% | [6]; at 11.0 µM 9% | [6]; at 33.0 µM 28% | [6]; at 100.0 µM 61% | [7]; [17] -2% | [7]; [18] 24% | [7]; at 50.0 µM 35.2% | [8]; at 1.2 µM -7% | [8]; at 3.7 µM -8% | [8]; at 11.0 µM -11% | [8]; at 33.0 µM -7% | [8]; at 100.0 µM -12% | [9]; [17] -3% | [9]; [18] 8% | [9]; at 50.0 µM 7.6% | [10]; at 1.2 µM -2% | [10]; at 3.7 µM -6% | [10]; [17] -1% | [10]; at 11.0 µM -7% | [10]; at 33.0 µM -6% | [10]; [18] 8% | [10]; at 50.0 µM 1.95% | [10]; at 100.0 µM -9% | [11]; at 1.2 µM 0% | [11]; at 3.7 µM -3% | [11]; at 11.0 µM -1% | [11]; at 33.0 µM -1% | [11]; at 100.0 µM 4% | [12]; at 1.2 µM -1% | [12]; at 3.7 µM -1% | [12]; at 11.0 µM -1% | [12]; at 33.0 µM 2% | [12]; at 100.0 µM 6% | [13]; at 1.2 µM 0% | [13]; at 3.7 µM 1% | [13]; at 11.0 µM 1% | [13]; at 33.0 µM 12% | [13]; at 100.0 µM 28% | [14]; [17] 2% | [14]; [18] 36% | [15]; at 1.2 µM 4% | [15]; at 3.7 µM 13% | [15]; at 11.0 µM 29%
active: [14]; at 50.0 µM 73.6% | [15]; at 33.0 µM 86% | [15]; at 100.0 µM 90%

OC1(c2ccccc2)CC2CCC(C1)N2CCCC(O)(c1ccccc1)c1ccccc1 (stereo not given)
active: [6]; at 100.0 µM 96% | [7]; at 50.0 µM 71.8% | [10]; at 100.0 µM 80% | [12]; at 100.0 µM 80% | [13]; at 100.0 µM 89%
inactive: [16]; at 1.2 µM 1% | [16]; at 3.7 µM 1% | [16]; at 11.0 µM 2% | [16]; at 33.0 µM 6% | [16]; at 100.0 µM 24% | [2]; at 1.2 µM -5% | [2]; at 3.7 µM -3% | [2]; at 11.0 µM 0% | [2]; at 33.0 µM 2% | [2]; at 100.0 µM 5% | [4]; at 1.2 µM -6% | [4]; at 3.7 µM -15% | [4]; [17] -8% | [4]; at 11.0 µM -13% | [4]; at 33.0 µM 21% | [4]; [18] 6% | [4]; at 50.0 µM 33.2% | [4]; at 100.0 µM 62% | [6]; at 1.2 µM 4% | [6]; at 3.7 µM 5% | [6]; at 11.0 µM 15% | [6]; at 33.0 µM 53% | [7]; [17] -2% | [7]; [18] 44% | [8]; at 1.2 µM -4% | [8]; at 3.7 µM -5% | [8]; at 11.0 µM -2% | [8]; at 33.0 µM 12% | [8]; at 100.0 µM 49% | [9]; [17] 1% | [9]; [18] 52% | [9]; at 50.0 µM 2.55% | [10]; at 1.2 µM 0% | [10]; at 3.7 µM 0% | [10]; [17] 8% | [10]; at 11.0 µM 5% | [10]; at 33.0 µM 30% | [10]; [18] 67% | [10]; at 50.0 µM 53.7% | [12]; at 1.2 µM 1% | [12]; at 3.7 µM 1% | [12]; at 11.0 µM 3% | [12]; at 33.0 µM 23% | [13]; at 1.2 µM 1% | [13]; at 3.7 µM 3% | [13]; at 11.0 µM 3% | [13]; at 33.0 µM 38% | [14]; [17] -7% | [14]; [18] 26% | [14]; at 50.0 µM 53.5% | [15]; at 1.2 µM 0% | [15]; at 3.7 µM -1% | [15]; at 11.0 µM 4% | [15]; at 33.0 µM 28% | [15]; at 100.0 µM 57%

O=C1C2CCN(CC2)C1CN1CCOCC1 (stereo not given)
active: [4]; at 50.0 µM 88.3% | [5]; at 50.0 µM 90.8% | [7]; at 50.0 µM 87.2% | [10]; at 50.0 µM 89.1%
inactive: [4]; [17] 15% | [4]; [18] 22% | [5]; [17] 22% | [5]; [18] -8% | [7]; [17] 3% | [7]; [18] 8% | [9]; [17] 10% | [9]; [18] 11% | [9]; at 50.0 µM 19.2% | [10]; [17] -1% | [10]; [18] 2% | [14]; [17] 10% | [14]; [18] 16%

O=C(O)c1ccc(NP(=O)(O)Oc2ccccc2)cc1 (tested in a mixture with another compound)
inactive: [4]; [17] 0% | [4]; [18] 8% | [4]; at 50.0 µM -2.15% | [5]; [17] -1% | [5]; [18] 3% | [5]; at 50.0 µM 3.45% | [7]; [17] -20% | [7]; [18] -8% | [7]; at 50.0 µM 29.9% | [9]; [17] -4% | [9]; [18] -6% | [9]; at 50.0 µM -24.8% | [10]; [17] -1% | [10]; [18] -1% | [10]; at 50.0 µM -7.8%

O=c1oc2ccccc2c(O)c1C(c1ccc2c(c1)Cc1ccccc1-2)c1c(O)c2ccccc2oc1=O
inactive: [2]; at 1.2 µM -16% | [2]; at 3.7 µM 43% | [2]; at 11.0 µM 46% | [2]; at 33.0 µM 50% | [2]; at 100.0 µM 51% | [3]; at 1.2 µM 6% | [3]; at 3.7 µM 8% | [3]; at 11.0 µM 31% | [4]; at 1.2 µM 1% | [4]; at 3.7 µM 14% | [4]; [17] 17% | [4]; at 11.0 µM 22% | [4]; at 33.0 µM 61% | [4]; [18] 5% | [5]; at 1.2 µM -18% | [5]; at 3.7 µM -4% | [5]; [17] 12% | [5]; at 11.0 µM 25% | [6]; at 1.2 µM 9% | [6]; at 3.7 µM 14% | [6]; at 11.0 µM 18%
active: [3]; at 33.0 µM 97% | [3]; at 100.0 µM 97% | [4]; at 50.0 µM 70.2% | [4]; at 100.0 µM 96% | [5]; at 33.0 µM 95% | [5]; [18] 92% | [5]; at 50.0 µM 89% | [5]; at 100.0 µM 97% | [6]; at 33.0 µM 97%
